From PubChem BioAssay AID624330 (Southern Research Specialized Biocontainment Screening …, 2012)
About 2,100 (0.62%) of roughly 340,000 compounds were called active.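 Rule for the calls: active = first-screen hits whose inhibition reached a set limit at any dose in the follow-up dose series; inconclusive = inhibition above the set first-screen limit but never retested; inactive = the rest.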 A selection follows. Potency and affinity values are given separately.

The compounds below were run against Rac GTPase-activating protein 1 (Homo sapiens) (UniProt Q9H0H5) (assay: blockers of MgcRacGAP-driven Rac1 GTP hydrolysis – biochemical, ADP Hunter fluorescence, primary and confirmatory, confirmation (AID 624330;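 note: fluorescence reports GDP produced by GAP-driven GTP hydrolysis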)). Conditions: MgcRacGAP-stimulated Rac1 GTP hydrolysis, at 30 µM, stronger effect = higher value, GST-tagged Rac1 F28L mutant substrate.
Sequence of Rac GTPase-activating protein 1 (Homo sapiens) (Q9H0H5 whole entry, looked up): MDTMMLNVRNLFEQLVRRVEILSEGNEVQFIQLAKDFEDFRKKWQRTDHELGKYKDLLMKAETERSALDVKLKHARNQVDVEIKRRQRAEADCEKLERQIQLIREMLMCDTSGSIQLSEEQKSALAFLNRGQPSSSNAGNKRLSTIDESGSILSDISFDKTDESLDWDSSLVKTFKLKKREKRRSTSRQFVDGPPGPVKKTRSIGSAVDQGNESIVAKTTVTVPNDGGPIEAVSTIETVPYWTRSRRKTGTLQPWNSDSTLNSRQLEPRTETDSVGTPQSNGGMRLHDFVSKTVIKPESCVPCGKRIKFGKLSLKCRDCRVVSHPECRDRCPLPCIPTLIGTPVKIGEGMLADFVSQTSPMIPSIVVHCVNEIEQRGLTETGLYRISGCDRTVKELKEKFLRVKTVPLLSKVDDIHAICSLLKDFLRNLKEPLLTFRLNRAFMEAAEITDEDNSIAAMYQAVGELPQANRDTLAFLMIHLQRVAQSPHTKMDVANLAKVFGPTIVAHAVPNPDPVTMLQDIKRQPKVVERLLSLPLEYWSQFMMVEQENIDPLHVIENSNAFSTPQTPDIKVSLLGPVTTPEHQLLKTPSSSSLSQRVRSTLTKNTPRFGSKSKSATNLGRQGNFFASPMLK

inhibition, inactive:
Cc1ccc(C(C(=O)NC2CCCCC2)N(Cc2ccco2)C(=O)Cc2c[nH]c3ccccc23)o1 (stereo not given) 9.31%
COc1cc(OC)cc(C(=O)NCCCN2CCOCC2)c1 5.65%
CCc1c(C)nc(SCC(=O)N2CCCCC2)[nH]c1=O 0.74%
O=C1c2ccccc2C(=O)N1CCCCSc1nnc(-c2ccc(OC(F)F)cc2)o1 -1.82%
CC(CNC(=O)Cn1ccc(N)nc1=O)c1ccccc1 (stereo not given) -5.59%
CCN(CC)c1ccc(/C=C2\C(=N)N3N=C(CC(=O)N4CCOCC4)SC3=NC2=O)cc1 5.98%
Cc1ccc(/C=C2/C(=N)N3N=C(CC(=O)N4CCCC4)SC3=NC2=O)cc1 1.49%
COc1cc(/C=C2/C(=N)N3C(=NC2=O)SN=C3S(C)(=O)=O)ccc1OS(=O)(=O)c1ccc(C)cc1 11.8%
COc1cc(/C=C2/C(=N)N3N=C(CC(=O)N4CCOCC4)SC3=NC2=O)ccc1OCc1ccccc1 11.5%
CSc1ccc(/C=C2\C(=N)N3N=C(CC(=O)N4CCOCC4)SC3=NC2=O)cc1 -13.1%
COc1cc(/C=C2\C(=N)N3N=C(S(C)(=O)=O)SC3=NC2=O)ccc1OS(=O)(=O)c1ccc(C)cc1 23.8%
COc1ccc(/C=C2\C(=N)N3N=C(CC(=O)N4CCOCC4)SC3=NC2=O)cc1 5.52%
Cc1ccc(/C=C2\C(=N)N3N=C(CC(=O)N4CCCCC4)SC3=NC2=O)cc1 7.03%
CCCc1nc(NC(=O)c2ccccc2)nc(NC(=O)c2ccccc2)n1 3.82%
Cc1nc(-c2ccccc2)cc(-c2ccccc2)n1 12.4%
CN1CCN(/N=C/c2ccc(Cl)c(Cl)c2)CC1 -7.71%
Cc1ccc(-c2nc3sc4c(c3c(=O)n2N)CC(C)(C)OC4)cc1 3.06%
CCO[C@H]1OC(C(=O)NC2CC2)=C[C@@H](c2ccc3c(c2)OCO3)[C@@H]1CCCO 6.42%
CCCCc1ccc(/C=C2\C(=O)ON=C2c2ccccc2)s1 2.22%
CSc1nc2sc3c(c2c(=O)n1C)CCC3 15.1%
O=C(O)c1ccccc1C(=O)Nc1ccc(Nc2ccc([N+](=O)[O-])cc2[N+](=O)[O-])cc1 15.6%
COc1ccccc1N1C(=O)C2C3CC(c4ccccc4)C(C3)C2C1=O (stereo not given) 7.95%
O=C(O)CCNS(=O)(=O)c1ccc2c(c1)OCCCO2 9.26%
Cc1ccc(Cl)c(NC(=O)CN2C(=O)C(C)N(c3ccc(F)cc3)C2=O)c1Cl (stereo not given) 15.2%
Cc1ccc(N2CC(C(=O)Nc3ccc4c(c3)OCCO4)CC2=O)cc1C (stereo not given) 10.2%
Cc1ccc(N2CC(C(=O)Nc3ccc(N4CCOCC4)cc3)CC2=O)cc1C (stereo not given) 1.23%
CC1CCc2sc(C(=O)NC3CCN(Cc4ccccc4)CC3)cc2C1 (stereo not given) 3.25%
Cc1nsc(Nc2ccccc2)c1C#N 4.71%
N#Cc1c(Nc2ccccc2)sc(C(=O)c2ccccc2)c1N -10.7%
Cc1nsc(Nc2ccc([N+](=O)[O-])cc2)c1C#N 2.18%
CSc1nsc(/C=C/Nc2ccc(Cl)cc2)c1C#N 6.16%
Cn1ncc2c(Nc3cc(Cl)cc(Cl)c3)ncnc21 11.1%
CN(CC(=O)Nc1ccccc1Cl)C(=O)COC(=O)c1ccccc1[N+](=O)[O-] 11.2%
Cc1cccc(CCN2CCN=C2Nc2ccccc2)c1 10.2%
CCNS(=O)(=O)c1ccc(NC(=O)c2cccnc2)cc1 -7.35%
CCOc1cccc(/C=N/NC(=O)c2cc(C3CC3)[nH]n2)c1O 9.09%
CCOc1ccc(/C=N/NC(=O)C2CC2)cc1OC 4.39%
COc1cc(/C=N/NC(=O)C2CCN(CC(O)COCc3ccccc3)CC2)cc(OC)c1OC (stereo not given) -0.29%
COc1ccc(/C=N/NC(=O)c2ccc(=O)n(C)c2)cc1OC 11.2%
CCOc1cc(/C=N/NC(=O)C2CCCC2)ccc1OC(C)C 7.91%
COc1ccc(/C=N/NC(=O)c2cc(C3CC3)[nH]n2)cc1OC 7.5%
Cn1cc(C(=O)N/N=C/c2cccc(O)c2)ccc1=O 7.64%
C=CCOc1ccc(/C=N/NC(=O)C2CCCC2)cc1OCC 7.59%
COc1cc(/C=N/NC(=O)c2ccc(NC(=O)C3CC3)cc2)ccc1OC(C)=O 7.67%
COc1cc(/C=N/NC(=O)c2ccc(NC(=O)C3CCCCC3)cc2)ccc1O 8.05%
CCn1cc(/C=C(\NC(=O)c2ccccc2)C(=O)NCCCN2CCOCC2)c2ccccc21 13%
COc1ccc(/[N+]([O-])=C/c2ccco2)cc1 9.73%
CC(C)CNC(=O)NC(=O)COC(=O)c1cc(F)cc(F)c1 2.44%
COc1cc(/C=N/NC(=O)CSc2nc3ccccc3n2C)cc(OC)c1OC -9.37%
C/C(=N\NC(=O)CSc1nc2ccccc2o1)c1cccc(O)c1 10.7%
C/C(=N/NC(=O)CSc1nc2ccccc2n1C)c1ccco1 7.14%
C/C(=N/NC(=O)CSc1nc2ccccc2n1C)c1ccncc1 8.72%
CC(=NNC(=O)CSc1nc2ccccc2o1)c1ccco1 3.04%
CCn1c(SCC(=O)N/N=C/c2ccc(O)c(OC)c2)nc2ccccc21 12%
COc1ccccc1C(=O)NC(CCSC)C(=O)NCC(c1ccco1)N(C)C (stereo not given) 10.1%
O=C(O)c1ccc(N2CCS(=O)(=O)CC2)cc1 2.19%
CON(C)c1nc(NCC(C)C)nc(OCC#N)n1 -6.48%
CCn1c(=O)c2cc(C(=O)N3CCN(C)CC3)sc2c2ccccc21 7.75%
COc1ccc(NC(=O)CC2S/C(=N\c3nccs3)N(C)C2=O)cc1 (stereo not given) 13.7%
COc1cc2nncc(SC)c2cc1OC 8.55%
